The results in this text go back to PubChem BioAssay (EPA / NIEHS).

Molecules are shown by their SMILES. Values joined by “and” are separate entries in the source; they are usually repeats but may differ in a detail not shown here. Equal values may be shown once. Inconclusive results are not listed. Where a structure was tested more than once in an assay, its records may differ in their call. Active and inactive are the calls of the source. Rule for the calls: active = hit-call score of the fitted dose curve at least 0.9, where 1 is the maximum; inconclusive = response in the unintended direction; inactive = score below 0.9.

The target of test [1] is rat Adrenergic, Alpha 1, Non-selective Receptor (Adra1), Adra1a (gene 29412) (UniProt P43140). The experiment in a line: NVS_GPCR_rAdra1_NonSelective: NovaScreen (NVS) G Protein-Coupled Receptor Assay for rat Adrenergic, Alpha 1, Non-selective Receptor (Adra1) (AID 2283289). The essentials:
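Chemicals first screened in duplicate at 25 uM, then actives tested in concentration series up to 50 uM. Binding measured as displacement of radioligand from rat forebrain membrane receptors, 1 h, filtration with scintillation readout; DMSO baseline.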

Test [2] has as its target human Vasopressin 1A Receptor (V1A), AVPR1A (gene 552) (UniProt P37288). The test can be described thus: NVS_GPCR_hV1A: NovaScreen (NVS) G Protein-Coupled Receptor Assay for human Vasopressin 1A Receptor (V1A) (AID 2283284). The essentials: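 Single-concentration duplicate screen at 25 uM, with concentration-response follow-up (top 50 uM) for actives. The assay measured displacement of a radioligand from human platelet-derived receptor after 1.5 h, detected by filtration and scintillation counting.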

Test [3] relates to rabbit Platelet Activating Factor Receptor (PAF), gene 100354046. The test can be described thus: NVS_GPCR_rabPAF: NovaScreen (NVS) G Protein-Coupled Receptor Assay for rabbit Platelet Activating Factor Receptor (PAF) (AID 2283287). In short, it runs like this: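 Rabbit platelet membrane preparation; radioligand displacement read by filter-based scintillation counting 1 h after dosing, loss of signal versus DMSO. Primary screen in duplicate at 25 uM, actives followed up in concentration series.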

Test [4] deals with human Opioid Receptor Mu (Opiate Mu), OPRM1 (gene 4988) (UniProt P35372). The experiment in a line: NVS_GPCR_hOpiate_mu: NovaScreen (NVS) G Protein-Coupled Receptor Assay for human Opioid Receptor Mu (Opiate Mu) (AID 2283290).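 Note: hits lower bound tracer signal versus DMSO meaning displacement of the ligand.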 The essentials: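 CHO-derived receptor protein, cell-free; radioligand displacement, filtration + scintillation counting, read at 2.5 h. DMSO = negative control/baseline. Primary: 25 uM single conc, duplicate; secondary: concentration series.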
Chain of human Opioid Receptor Mu (Opiate Mu), OPRM1 (gene 4988) (P35372 whole entry, looked up): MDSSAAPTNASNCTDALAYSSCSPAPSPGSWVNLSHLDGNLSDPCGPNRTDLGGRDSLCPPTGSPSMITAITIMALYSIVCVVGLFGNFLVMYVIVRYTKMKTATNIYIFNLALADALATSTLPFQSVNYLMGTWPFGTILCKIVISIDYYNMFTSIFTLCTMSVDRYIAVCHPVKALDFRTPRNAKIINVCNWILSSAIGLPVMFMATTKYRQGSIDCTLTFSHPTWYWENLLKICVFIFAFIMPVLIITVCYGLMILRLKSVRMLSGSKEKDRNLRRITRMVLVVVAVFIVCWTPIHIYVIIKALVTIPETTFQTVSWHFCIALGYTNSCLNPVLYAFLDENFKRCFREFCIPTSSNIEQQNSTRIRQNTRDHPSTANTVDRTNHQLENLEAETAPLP

The target of test [5] is guinea pig Bradykinin Receptor B2 (BK2), BDKRB2 (gene 100135486) (UniProt O70526). The test can be described thus: NVS_GPCR_gBK2: NovaScreen (NVS) G Protein-Coupled Receptor Assay for guinea pig Bradykinin Receptor B2 (BK2) (AID 2283292). The essentials: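 Guinea pig ileum membrane preparation incubated 1 h with radioligand and test chemical; bound counts measured after filtration. Primary duplicate screening at 25 uM, then singleton concentration series with a 50 uM top dose; DMSO as baseline.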
Chain of guinea pig Bradykinin Receptor B2 (BK2), BDKRB2 (gene 100135486) (O70526 whole entry, looked up): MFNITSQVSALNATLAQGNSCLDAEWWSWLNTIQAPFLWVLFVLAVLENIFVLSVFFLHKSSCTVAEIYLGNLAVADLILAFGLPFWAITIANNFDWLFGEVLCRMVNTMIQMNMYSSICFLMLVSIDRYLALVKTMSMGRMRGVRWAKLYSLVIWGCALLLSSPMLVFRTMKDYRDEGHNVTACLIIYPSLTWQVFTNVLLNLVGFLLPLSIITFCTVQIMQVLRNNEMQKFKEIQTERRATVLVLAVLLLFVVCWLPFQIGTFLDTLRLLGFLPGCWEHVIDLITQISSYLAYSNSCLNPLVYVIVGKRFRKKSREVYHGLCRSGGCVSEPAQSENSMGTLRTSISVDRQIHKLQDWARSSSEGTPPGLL

Test [6] concerns the target guinea pig Serotonin, 5-Hydroxytryptamine Receptor 4 (5HT4), HTR4 (gene 100135548) (UniProt O70528). The test can be described thus: NVS_GPCR_g5HT4: NovaScreen (NVS) G Protein-Coupled Receptor Assay for guinea pig Serotonin, 5-Hydroxytryptamine Receptor 4 (5HT4) (AID 2283294). In short, it runs like this: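 Compounds first screened in duplicate at 25 uM, actives followed up in concentration series. Binding measured as displacement of specific radioligand from guinea pig striatal membranes, 1 h, filter-based scintillation read-out versus DMSO baseline.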

For test [7], the target named is rat Adrenergic Receptor, Alpha 2 (Adra2), Non-selective Binding, Adra2a (gene 25083) (UniProt P22909). The test can be described thus: NVS_GPCR_rAdra2_NonSelective: NovaScreen (NVS) G Protein-Coupled Receptor Assay for rat Adrenergic Receptor, Alpha 2 (Adra2), Non-selective Binding (AID 2283299). In short, it runs like this: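 Filter-based scintillation counting of radioligand binding to rat cortical membrane receptors, measured 1.25 hours post-dosing; loss of signal versus DMSO indicates displacement. Initial single-concentration duplicate at 25 uM, then concentration series.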
Chain of rat Adrenergic Receptor, Alpha 2 (Adra2), Non-selective Binding, Adra2a (gene 25083) (P22909 whole entry, looked up): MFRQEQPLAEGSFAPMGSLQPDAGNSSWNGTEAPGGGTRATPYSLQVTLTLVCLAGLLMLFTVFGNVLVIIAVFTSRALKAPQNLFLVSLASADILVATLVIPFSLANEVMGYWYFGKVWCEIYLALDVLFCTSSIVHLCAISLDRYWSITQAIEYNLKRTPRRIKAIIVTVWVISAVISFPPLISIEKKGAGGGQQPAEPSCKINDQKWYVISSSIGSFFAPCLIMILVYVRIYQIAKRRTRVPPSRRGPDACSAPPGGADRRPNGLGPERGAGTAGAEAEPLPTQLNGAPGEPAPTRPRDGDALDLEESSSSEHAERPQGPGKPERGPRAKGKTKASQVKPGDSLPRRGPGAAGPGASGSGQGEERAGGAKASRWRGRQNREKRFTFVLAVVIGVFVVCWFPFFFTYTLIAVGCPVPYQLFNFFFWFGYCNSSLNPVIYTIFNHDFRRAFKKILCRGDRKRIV

In test [8] the target is rat Neurokinin-3 Receptor (NK3), Tacr3 (gene 24808) (UniProt P16177). The experiment in a line: NVS_GPCR_rNK3: NovaScreen (NVS) G Protein-Coupled Receptor Assay for rat Neurokinin-3 Receptor (NK3) (AID 2283310). In short, it runs like this:
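Filter-based radioligand displacement on rat cortex membrane preparations, read by scintillation 2 h post-dose. Chemicals first tested in duplicate at 25 uM; actives followed up in concentration series with a 50 uM maximum.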

Test [9] deals with human Thromboxane A2 Receptor (TXA2), TBXA2R (gene 6915) (UniProt P21731). The test can be described thus: NVS_GPCR_hTXA2: NovaScreen (NVS) G Protein-Coupled Receptor Assay for human Thromboxane A2 Receptor (TXA2) (AID 2283282).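 Note: actives reduce bound radioligand signal relative to DMSO baseline.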 In short, it runs like this:
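Cell-free radioligand binding with human platelet-derived receptor; 1 h after dosing, filter-based scintillation counting, loss of signal vs DMSO. Primary screen in duplicate at 25 uM.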

Test [10] addresses human Orphanin, Opioid Related Nociceptin Receptor 1 (ORL1), OPRL1 (gene 4987) (UniProt P41146). The test can be described thus: NVS_GPCR_hORL1: NovaScreen (NVS) G Protein-Coupled Receptor Assay for human Orphanin, Opioid Related Nociceptin Receptor 1 (ORL1) (AID 2283283). The essentials:
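Cell-free binding using HEK293-derived receptor protein: radioligand displacement measured by filter scintillation 1 hour after dosing. Primary testing at 25 uM in duplicate, followed by singleton concentration series up to 50 uM; DMSO served as negative control.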

In test [11] the target is Adra2b (gene 24174) (UniProt P19328). The experiment in a line: NVS_GPCR_rmAdra2B: NovaScreen (NVS) G Protein-Coupled Receptor Assay for hybird cells Adrenergic, Alpha 2B Receptor (Adra2B) (AID 2283306). The essentials:
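Compounds screened first at 25 uM in duplicate, with actives followed up in concentration-response; specific radioligand displacement from hybrid neuroglioma/blastoma cell membrane preparations measured by filter scintillation counting after 1 h, normalized to DMSO.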

Test [12] has as its target rat Serotonin, 5-Hydroxytryptamine Receptor 1 (5HT1), Non-Selective Binding, Htr1a (gene 24473) (UniProt P19327). The test can be described thus: NVS_GPCR_r5HT1_NonSelective: NovaScreen (NVS) G Protein-Coupled Receptor Assay for rat Serotonin, 5-Hydroxytryptamine Receptor 1 (5HT1), Non-Selective Binding (AID 2283286). In short, it runs like this: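 Binding of a radioligand to rat cortex membranes is read by filtration and scintillation counting after 1 h. Compounds were screened at 25 uM in duplicate. Actives were then titrated to a top of 50 uM. DMSO is the baseline.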

The target in test [13] is rat Neurokinin-1 Receptor (NK1), Tacr1 (gene 24807) (UniProt P14600). The experiment in a line: NVS_GPCR_rNK1: NovaScreen (NVS) G Protein-Coupled Receptor Assay for rat Neurokinin-1 Receptor (NK1) (AID 2283309). The essentials:
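Competitive radioligand binding to NK1 in rat submaxillary membranes, 1 h incubation, filtration and scintillation read-out. Compounds first screened at 25 uM in duplicate, then concentration-response for actives; signal loss relative to DMSO.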

Chain of rat Neurokinin-3 Receptor (NK3), Tacr3 (gene 24808) (P16177 whole entry, looked up): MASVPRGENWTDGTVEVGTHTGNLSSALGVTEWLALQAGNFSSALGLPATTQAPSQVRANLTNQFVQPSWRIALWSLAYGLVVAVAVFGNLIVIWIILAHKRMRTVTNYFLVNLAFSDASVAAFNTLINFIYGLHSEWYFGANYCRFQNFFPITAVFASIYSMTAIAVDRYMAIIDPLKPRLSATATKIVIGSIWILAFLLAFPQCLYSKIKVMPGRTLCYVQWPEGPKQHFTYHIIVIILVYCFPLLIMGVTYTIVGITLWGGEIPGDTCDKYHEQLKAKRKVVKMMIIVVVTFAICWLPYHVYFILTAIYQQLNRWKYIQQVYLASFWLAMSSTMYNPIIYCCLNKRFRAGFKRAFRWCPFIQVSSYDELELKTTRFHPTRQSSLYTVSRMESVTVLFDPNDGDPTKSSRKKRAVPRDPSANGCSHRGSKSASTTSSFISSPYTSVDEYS
Chain of guinea pig Serotonin, 5-Hydroxytryptamine Receptor 4 (5HT4), HTR4 (gene 100135548) (O70528 whole entry, looked up): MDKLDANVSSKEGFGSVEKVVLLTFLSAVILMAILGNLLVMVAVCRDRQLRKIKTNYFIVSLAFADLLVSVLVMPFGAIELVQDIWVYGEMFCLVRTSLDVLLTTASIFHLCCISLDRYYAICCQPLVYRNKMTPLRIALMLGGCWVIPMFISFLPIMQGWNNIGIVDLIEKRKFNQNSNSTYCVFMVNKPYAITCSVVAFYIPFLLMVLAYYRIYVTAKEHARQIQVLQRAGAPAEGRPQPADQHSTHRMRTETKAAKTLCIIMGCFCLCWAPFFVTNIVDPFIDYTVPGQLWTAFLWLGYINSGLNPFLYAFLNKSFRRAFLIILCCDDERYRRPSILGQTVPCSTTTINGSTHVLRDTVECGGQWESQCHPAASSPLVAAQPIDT
Chain of human Vasopressin 1A Receptor (V1A), AVPR1A (gene 552) (P37288 whole entry, looked up): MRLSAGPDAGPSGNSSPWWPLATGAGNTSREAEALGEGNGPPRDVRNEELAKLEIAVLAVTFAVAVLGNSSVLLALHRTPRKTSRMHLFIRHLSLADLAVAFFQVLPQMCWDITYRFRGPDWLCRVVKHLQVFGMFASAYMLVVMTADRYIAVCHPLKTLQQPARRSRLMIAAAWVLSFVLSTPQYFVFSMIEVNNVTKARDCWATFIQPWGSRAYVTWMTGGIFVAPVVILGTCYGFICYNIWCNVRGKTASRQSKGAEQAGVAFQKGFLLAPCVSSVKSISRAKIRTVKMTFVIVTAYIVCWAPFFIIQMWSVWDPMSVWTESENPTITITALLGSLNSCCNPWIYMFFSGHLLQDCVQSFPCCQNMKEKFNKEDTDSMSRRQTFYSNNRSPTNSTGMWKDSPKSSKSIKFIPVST
Chain of rat Adrenergic, Alpha 1, Non-selective Receptor (Adra1), Adra1a (gene 29412) (P43140 whole entry, looked up): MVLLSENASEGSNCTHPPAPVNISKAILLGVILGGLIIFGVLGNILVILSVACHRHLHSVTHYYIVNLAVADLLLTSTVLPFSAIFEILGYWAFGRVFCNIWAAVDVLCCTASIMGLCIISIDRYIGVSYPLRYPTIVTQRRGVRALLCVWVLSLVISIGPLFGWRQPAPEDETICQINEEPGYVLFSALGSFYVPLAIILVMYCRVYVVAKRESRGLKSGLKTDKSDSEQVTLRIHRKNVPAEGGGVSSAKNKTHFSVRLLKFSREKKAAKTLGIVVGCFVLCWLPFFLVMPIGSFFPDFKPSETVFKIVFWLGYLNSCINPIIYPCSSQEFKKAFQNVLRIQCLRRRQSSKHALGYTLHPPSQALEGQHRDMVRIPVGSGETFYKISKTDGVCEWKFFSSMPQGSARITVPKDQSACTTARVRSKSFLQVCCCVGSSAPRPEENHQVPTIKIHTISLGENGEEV
Chain of rat Neurokinin-1 Receptor (NK1), Tacr1 (gene 24807) (P14600 whole entry, looked up): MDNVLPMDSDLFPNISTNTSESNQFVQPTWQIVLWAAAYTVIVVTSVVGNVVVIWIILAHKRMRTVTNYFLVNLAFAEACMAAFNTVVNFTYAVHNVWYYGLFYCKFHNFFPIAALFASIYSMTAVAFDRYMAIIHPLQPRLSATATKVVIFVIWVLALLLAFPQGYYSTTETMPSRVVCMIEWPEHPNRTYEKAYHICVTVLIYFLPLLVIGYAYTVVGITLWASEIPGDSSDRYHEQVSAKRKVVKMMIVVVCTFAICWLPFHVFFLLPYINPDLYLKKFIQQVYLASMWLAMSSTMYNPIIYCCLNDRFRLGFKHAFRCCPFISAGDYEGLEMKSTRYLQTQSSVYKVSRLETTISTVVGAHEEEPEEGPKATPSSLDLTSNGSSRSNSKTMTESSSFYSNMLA
Chain of Adra2b (gene 24174) (P19328 whole entry, looked up): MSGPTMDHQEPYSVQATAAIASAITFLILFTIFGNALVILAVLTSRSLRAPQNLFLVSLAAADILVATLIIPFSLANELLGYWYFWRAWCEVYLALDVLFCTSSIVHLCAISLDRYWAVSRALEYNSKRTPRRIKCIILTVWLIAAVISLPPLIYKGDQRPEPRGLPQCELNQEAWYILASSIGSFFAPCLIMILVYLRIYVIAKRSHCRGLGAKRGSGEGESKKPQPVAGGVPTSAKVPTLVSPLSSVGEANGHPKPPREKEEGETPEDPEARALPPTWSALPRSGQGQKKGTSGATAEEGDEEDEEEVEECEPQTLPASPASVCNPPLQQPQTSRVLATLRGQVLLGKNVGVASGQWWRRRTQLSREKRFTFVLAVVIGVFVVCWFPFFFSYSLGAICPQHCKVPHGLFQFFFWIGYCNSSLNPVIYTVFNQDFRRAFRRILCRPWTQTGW
Chain of human Orphanin, Opioid Related Nociceptin Receptor 1 (ORL1), OPRL1 (gene 4987) (P41146 whole entry, looked up): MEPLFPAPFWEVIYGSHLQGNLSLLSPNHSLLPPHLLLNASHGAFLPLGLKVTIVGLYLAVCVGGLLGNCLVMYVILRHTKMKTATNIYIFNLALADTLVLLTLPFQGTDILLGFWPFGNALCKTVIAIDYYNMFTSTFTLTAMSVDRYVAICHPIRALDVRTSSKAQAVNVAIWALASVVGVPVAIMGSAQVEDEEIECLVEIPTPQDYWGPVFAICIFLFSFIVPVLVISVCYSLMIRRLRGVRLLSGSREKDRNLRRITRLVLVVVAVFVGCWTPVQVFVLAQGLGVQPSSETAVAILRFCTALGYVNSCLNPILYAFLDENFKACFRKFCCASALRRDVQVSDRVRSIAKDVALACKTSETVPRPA
Chain of human Thromboxane A2 Receptor (TXA2), TBXA2R (gene 6915) (P21731 whole entry, looked up): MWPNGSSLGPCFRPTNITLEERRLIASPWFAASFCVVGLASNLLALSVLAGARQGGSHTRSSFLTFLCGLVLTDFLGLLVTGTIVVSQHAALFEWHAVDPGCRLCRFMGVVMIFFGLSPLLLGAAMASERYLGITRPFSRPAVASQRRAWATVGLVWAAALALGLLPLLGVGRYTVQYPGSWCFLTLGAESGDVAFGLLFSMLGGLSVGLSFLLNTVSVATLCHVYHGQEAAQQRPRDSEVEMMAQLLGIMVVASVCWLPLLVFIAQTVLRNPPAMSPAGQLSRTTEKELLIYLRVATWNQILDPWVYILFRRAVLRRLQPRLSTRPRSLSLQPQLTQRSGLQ

Regarding `COC(=O)c1ccc(CNS(C)(=O)=O)cc1S(=O)(=O)NC(=O)Nc1nc(OC)cc(OC)n1`, the outcome in test [1] was inactive.

On to `COC(=O)c1cccc(C)c1S(=O)(=O)NC(=O)Nc1nc(OCC(F)(F)F)nc(N(C)C)n1`, for which, in [2], the AC50 (as a rule, the midpoint of the concentration-response curve, whichever way the signal moves) is 1.32 µM (active).

In the case of `S=C([S-])NCCNC(=S)[S-].[Mn+2]`, the call in test [2], in test [3], in [7] and in test [8] was inactive. The AC50 in [4] was 3.16 µM (active); in test [5] it was 30.5 µM (active); in [6], 25 µM (active).

Regarding `CN(C)C(=O)Nc1ccc(Cl)c(Cl)c1`, the AC50 in [9] is 9.69 µM (active).

In the case of `C[C@]12C[C@H](O)[C@H]3[C@@H](CCC4=CC(=O)CC[C@@]43C)[C@@H]1CC[C@@H]2C(=O)CO`, in test [10], the AC50 is 39 µM (active). For the same compound, the compound was called inactive in [11].

With `COC(=O)c1c(Cl)nn(C)c1S(=O)(=O)NC(=O)Nc1nc(OC)cc(OC)n1`, the compound was called inactive in [3].

As for `CCCOC(=O)c1ccc(C(=O)OCCC)nc1`, in test [5], the outcome was inactive.

Consider `S=C(S)NCCNC(=S)S.[Mn+2].[S-]C([S-])=NCCN=C([S-])[S-].[Zn+2]`, for which the result in test [2], in test [12], in test [3], in test [4], in test [6] and in test [7] was inactive. Moreover, the call in [8] was inactive. For the same compound, the AC50 is 154 nM (active) and 3.46 µM (active) and 9.37 µM (active) in [4]; 9.72 µM (active) and 9.3 µM (active) and 26.6 µM (active) in test [5]; 31.1 µM (active) in test [6]; 12.5 µM (active) and 15.4 µM (active) in [7].

For the compound `C[C@]12CC[C@@H]3c4ccc(O)cc4C[C@@H](CCCCCCCCCS(=O)CCCC(F)(F)C(F)(F)F)[C@H]3[C@@H]1CC[C@@H]2O` (stereo partly specified), the result in [13] was inactive.

Take `O=C(O)c1ccccc1`: in [2], the outcome was inactive.

Regarding `Oc1ccc(C(c2ccc(O)cc2)C(Cl)(Cl)Cl)cc1`, the compound was classed as inactive in test [1]. Besides, the results for the AC50 in test [4], in test [6] and in test [13] were 3.58 µM (active), 2.7 µM (active) and 39.4 µM (active), respectively.
